# Assay results reported in PubChem BioAssay AID1259417 (TB Discovery Research, Infectious Disease Research Institute, 2018).
# Among all 1,100 compounds or so, about 760 (69%) were called active. The rule behind the calls is not given here. The set was probably picked from earlier hits. The list shows a part of the results.
# Assay: M. tuberculosis growth inhibition, HTS (AID 1259417);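 note: bacteria grown with compound for 5 days at 37 °C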
# Details: stronger effect = higher value, concentration not given here
# [1] = M. tuberculosis DsRed fluorescence growth inhibition
# [2] = M. tuberculosis growth inhibition
SMILES,inhibition [1],inhibition [2] [%]
CC(C)(C)c1cc(Cl)ccc1OCCn1ccnc1,90.4% (active),95
Cn1c(COc2cccc3ccccc23)nnc1SCC(=O)OC1CCCCC1,76.6% (active),92.4
COC(=O)CSc1nc(N)c2c3c(sc2n1)CCCC3,44.7% (active),75
COc1ccc(NC(=O)CC23CC4CC(CC(C4)C2)C3)cc1[N+](=O)[O-],71% (active),49.1
CCOc1ccc(-c2nnc(SCC(=O)Nc3cc(C)on3)o2)cc1,-1.63% (active),32.7
Cc1ccc(OCCN2CCN(c3nc(NCc4ccccc4)c4ccccc4n3)CC2)cc1,-1.14% (inactive),-0.136
O=C(Oc1c(Cl)cc(Cl)c2cccnc12)c1cc(S(=O)(=O)N2CCCCC2)ccc1Cl,98.6% (active),99.4
COc1ccccc1NC(=O)CSc1nc2cc3ccccc3cc2[nH]1,-0.285% (inactive),-21.7
Cc1ccc(C(=O)Oc2cccc(NC(=O)c3ccccc3)c2)cc1C,0.632% (inactive),1.38
Cc1ccc(-c2[nH]c3ccccc3c2SCCNC(=O)c2cc3ccccc3oc2=O)cc1,-0.558% (inactive),-17.6
CCC(OC(C)=O)c1ccc(OC(C)=O)c(OC)c1 (stereo not given),99.1% (active),90.6
Cc1cc(C(C)(C)C)ccc1OCCOCCn1ccnc1,99.2% (active),100
CC(C)CC(=O)NC(c1ccc(Cl)cc1Cl)c1c(O)ccc2ccccc12 (stereo not given),5.28% (inactive),21
O=c1nc2c(O)cccn2c2c1c(=O)[nH]c1ccccc12,-3.23% (inactive),-27.6
CCOC(=O)c1c(-c2ccccc2)csc1NC(=O)c1cc2ccccc2oc1=O,7.43% (active),32.3
CCOC(=O)c1c(NC(=O)c2cccc([N+](=O)[O-])c2)sc(CC)c1-c1ccccc1,4.19% (inactive),-29.7
CC(C)c1ccc(Nc2nnc(SCC(=O)Nc3ncc(S(=O)(=O)c4ccc([N+](=O)[O-])cc4)s3)s2)cc1,-1.44% (inactive),-2.42
Cc1cc(C)c2sc(N3CCCC3)nc2c1,100% (active),99.8
CC1=NN(C(=O)c2cccc(Cl)c2)C(O)(c2ccc(Cl)cc2)C1 (stereo not given),13.7% (active),42.4
CCc1ccccc1-n1c(=O)oc2ccc(Cl)cc2c1=O,101% (active),100
C/C=C/c1ccc(OCC(=O)OCc2csc(Nc3ccc(C)cc3)n2)c(OC)c1,0.924% (active),37.2
Cc1cccc2sc(NC(=O)c3ccc(C(C)(C)C)cc3)nc12,12.6% (inactive),14.7
c1ccc2c(NCCc3c[nH]c4ccccc34)c3ccccc3nc2c1,27.2% (active),59.7
CCc1ccc(OCC(=O)NNC(=O)c2cnccn2)c(Br)c1,93.6% (active),95.4
O=C(CSc1nc2ccccc2c(=O)[nH]1)NCc1ccccc1,101% (active),100
